Compounds with a hit are over-represented: about 4.1% of the library has one in this group of screens.
NR3A LBD binder: NR3A (human) ligand-binding domain modulation | NR3A LBD differential scanning fluorimetry, Tm shift; 0% = protein alone, 100% = glycine-bound protein | Tm shift relative to glycine control, % at 25 µM | 340,000 compounds, 2.5% hits;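 active = melting temperature shift of at least 10% of the positive control shift, at one fixed dose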
MPTP inh: blocks calcium-induced mitochondrial swelling; isolated mouse mitochondria, Ca2+ swelling absorbance, 30 min; inhibition, % at 10 µM; 360,000 compounds, 1.4% hits;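 active = inhibition of 50% or more, scaled per plate between neutral and stimulator controls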;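 also: 0% = DMSO wells given calcium and 100% = 1 mM EGTA wells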
FAS TE block: inhibitors of human fatty acid synthase thioesterase domain; P49327; recombinant FAS-TE, OMFH fluorogenic substrate, fluorescence endpoint; inhibition, % at 15 µM; 360,000 compounds, 0.67% hits; AID 602261;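 active = compounds whose normalised, plate-corrected inhibition of enzyme fluorescence in the single-dose primary screen is 50% or more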;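 also: 0% = DMSO with enzyme and 100% = substrate without enzyme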
pCIP destab: p/CIP protein destabilization; decrease of EGFP signal, % at 10 µM; 290,000 compounds, 0.01% hits; F442A p/CIP-EGFP cells, EGFP fluorescence, 16 h;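 active = EGFP signal decrease of at least 30% at 10 µM or well 3 SD below plate mean, unless failing retest; inactive = the rest, including hits failing retest or dose response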
Target sequence (Q05BA5 1-1403): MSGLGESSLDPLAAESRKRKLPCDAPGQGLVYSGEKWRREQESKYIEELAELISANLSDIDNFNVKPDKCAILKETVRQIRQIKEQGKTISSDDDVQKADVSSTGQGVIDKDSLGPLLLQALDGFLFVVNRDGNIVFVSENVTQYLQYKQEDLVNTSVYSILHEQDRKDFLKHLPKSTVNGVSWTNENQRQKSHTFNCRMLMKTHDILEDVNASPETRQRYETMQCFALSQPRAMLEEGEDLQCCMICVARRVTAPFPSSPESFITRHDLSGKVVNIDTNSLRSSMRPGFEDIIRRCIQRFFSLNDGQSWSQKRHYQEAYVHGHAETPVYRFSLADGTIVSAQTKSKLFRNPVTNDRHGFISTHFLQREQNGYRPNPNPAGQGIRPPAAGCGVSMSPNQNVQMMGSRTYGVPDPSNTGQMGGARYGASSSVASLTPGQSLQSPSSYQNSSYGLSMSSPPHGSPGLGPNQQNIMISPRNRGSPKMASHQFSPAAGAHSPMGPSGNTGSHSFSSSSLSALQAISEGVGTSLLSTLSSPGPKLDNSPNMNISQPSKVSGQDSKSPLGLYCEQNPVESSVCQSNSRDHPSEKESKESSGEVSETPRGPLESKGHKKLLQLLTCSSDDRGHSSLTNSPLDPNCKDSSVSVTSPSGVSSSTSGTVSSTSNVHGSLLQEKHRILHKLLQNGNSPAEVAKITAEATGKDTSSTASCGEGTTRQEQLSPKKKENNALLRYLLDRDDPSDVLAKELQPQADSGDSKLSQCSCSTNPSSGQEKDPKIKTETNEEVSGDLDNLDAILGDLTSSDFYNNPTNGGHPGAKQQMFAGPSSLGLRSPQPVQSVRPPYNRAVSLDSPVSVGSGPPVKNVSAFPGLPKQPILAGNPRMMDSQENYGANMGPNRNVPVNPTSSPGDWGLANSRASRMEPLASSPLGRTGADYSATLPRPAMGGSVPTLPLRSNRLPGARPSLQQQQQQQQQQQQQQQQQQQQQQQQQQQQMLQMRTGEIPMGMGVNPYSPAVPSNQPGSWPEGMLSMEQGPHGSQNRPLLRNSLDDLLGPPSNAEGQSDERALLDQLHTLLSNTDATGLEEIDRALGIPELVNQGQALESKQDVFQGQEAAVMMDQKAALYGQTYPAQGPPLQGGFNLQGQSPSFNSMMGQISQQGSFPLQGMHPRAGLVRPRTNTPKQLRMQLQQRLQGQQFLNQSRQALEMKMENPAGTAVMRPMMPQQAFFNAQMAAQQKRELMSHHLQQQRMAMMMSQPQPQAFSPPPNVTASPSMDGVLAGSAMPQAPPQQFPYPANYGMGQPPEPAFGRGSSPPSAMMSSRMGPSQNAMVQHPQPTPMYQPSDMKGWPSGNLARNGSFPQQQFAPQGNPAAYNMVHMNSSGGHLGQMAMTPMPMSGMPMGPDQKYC
MIN6 prolif: induces beta-cell replication in MIN6 cells | 330,000 compounds, 0.29% hits | proliferation, % at 10 µM | MIN6 cells proliferation, ATPlite luminescence, 48 h; cells starved in 0.2% serum; 100% = growth in 10% serum | AID 2380;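 active = compounds whose signal lies at least 3.5 SD above the mean of all wells on their plate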;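 also: 0% = DMSO-treated cells in low-serum medium and 100% = 10% serum control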
* marks the source's active call; other numbers are inactive results; x = no result shown.

SMILES | NR3A LBD binder | MPTP inh | FAS TE block | pCIP destab | MIN6 prolif
O=C(COC(=O)c1ccc(O)cc1)Nc1ccc(Cl)cc1C(=O)c1ccccc1 | 17.9* | 10.7 | 32.0 | -0.8 | -3.8
CCN(CC)c1ccc(/C=C2/C(=O)NC(=O)N(Cc3ccco3)C2=O)cc1 | 23.6* | 30.7 | -9.6 | -11.7 | -0.6
CCOC(=O)[C@]12Cc3cc(C)ccc3[C@H]1N(Cc1ccccc1)C(=O)c1ccccc12 | 11.5* | -0.7 | 25.3 | x | x
C[C@]12C[C@H](O)[C@@H](O)C[C@@H]1CC[C@@H]1[C@@H]2CC[C@]2(C)C(=O)CC[C@@H]12 | x | -0.6 | -4.9 | x | x
Clc1cccc(N2Cc3ccccc3-n3nncc3C2)c1 | x | -1.1 | 9.1 | x | x
COC1=C(OC)[C@]23CCc4ccc(OC)c(OC)c4[C@]2(CCN3C)CC1=O | 12.9* | -0.7 | -7.4 | x | -2.6
C[C@]12CC[C@H](O)CC1=CCC1C2CC[C@]2(C)C(=O)[C@H](Br)CC12 (stereo partly drawn) | 14.0* | 0.6 | -2.9 | x | -6.4
O=c1[nH]c(=O)n(-c2ccc(Br)cc2)c(O)c1C=NCCN1CCCCC1 | 2.0 | 1.5 | -4.7 | -5.2 | -1.5
CCOC(=O)[C@]12Cc3cc(OC)ccc3[C@H]1N(Cc1ccccc1)C(=O)c1cc(F)c(F)cc12 | 12.9* | 0.8 | 28.8 | x | x
Cc1ccc2nsnc2c1-n1c(C)nc2ccccc2c1=O | 17.1* | -0.2 | -3.2 | -3.1 | -1.7
O=C(NN=Cc1ccc(N(CCCl)CCCl)cc1)c1cc(=O)[nH]c(=O)[nH]1 | 8.2 | 0.3 | -1.4 | x | x
C=CCn1c(O)c(/C(C)=N/N2CCCCCC2)c(=O)[nH]c1=O | 13.9* | 0.5 | -1.6 | -2.4 | -3.2
CC1=C(C)CC2(C(=O)NC(=O)NC2=O)C(C)C1 (stereo not drawn) | -0.2 | -1.2 | -8.8 | x | x
CCOC(=O)c1ccc2[nH]c(-c3ccc(S(=O)(=O)F)cc3)cc(=O)c2c1 | 23.6* | 0.0 | -8.1 | 3.5 | -3.3
CCOc1cc(/C=C2/C(=O)NC(=O)N(c3ccc(CC)cc3)C2=O)ccc1OC(=O)c1cccs1 | 73.8* | -0.1 | -1.1 | -5.1 | -1.6
CCOC(=O)c1c(C)n(Cc2ccccc2)c2ccc(O)cc12 | -6.5 | 1.7 | 10.1 | -15.5 | 0.8
Cc1cc(C)cc(N2C(=O)NC(=O)/C(=C\c3cccn3-c3ccccc3)C2=O)c1 | 23.9* | 5.3 | -8.2 | -10.3 | 0.0
COc1ccc(N2C(=O)/C(=C/C=C/c3ccccc3[N+](=O)[O-])C(=O)NC2=S)cc1 | 100.3* | x | x | 10.6 | -5.2
CC(C)C1CN1CC(O)Cn1ccnc1[N+](=O)[O-] (stereo not drawn) | x | 0.7 | -0.9 | x | x
N[C@@H](Cc1c[nH]c2ccccc12)c1nnc(SCc2ccc(F)cc2)o1 | 12.7* | -1.2 | -7.8 | 4.9 | x
Nc1c(C(=O)NCCCc2ccccc2)c2nc3ccccc3nc2n1Cc1cccs1 | 21.9* | 5.6 | 22.4 | -2.3 | -5.9
COc1ccc(C2SCC(=O)Nc3c2c(C)nn3-c2ccccc2)cc1 (stereo not drawn) | 10.8* | 3.3 | -34.7 | 3.9 | -3.5
CCOCCCn1c(N)c(C(=O)Nc2sc3c(c2C(=O)OC)CCCC3)c2nc3ccccc3nc21 | 17.2* | 3.5 | -0.1 | -59.7 | -3.9
CS(=O)(=O)c1ccc(C2=C(CNC(=O)c3ccncc3)[C@H]3CC[C@@H](C2)N3Cc2ccccc2)cc1 | x | 3.1 | -5.0 | x | x
CN(C)c1ccc(/C=C2/C(=O)NC(=O)N(Cc3ccco3)C2=O)cc1 | 2.1 | 7.8 | -4.1 | -21.3 | -1.3
SMILES | NR3A LBD binder | MPTP inh | FAS TE block | pCIP destab | MIN6 prolif
O=P(N1CCCCCC1)(N1CCCCCC1)N1CC1 | -2.1 | -1.5 | -7.7 | x | x
O=C(NCC1=C(c2cccc3ccccc23)C[C@@H]2CC[C@H]1N2Cc1ccco1)c1cccs1 | x | 0.8 | 10.6 | x | x
O=[N+]([O-])c1ccc2c(c1)Cc1cc(O)ccc1-2 | 13.7* | 1.4 | 19.5 | x | x
CN1OC[C@@H]2CN[C@H](c3ccccc3Br)C[C@@H]21 | -1.1 | 0.1 | -8.9 | x | x
COc1nc2ccccc2c(=O)n1-c1ccc(C)cc1 | -9.9 | 2.8 | -9.8 | -16.5 | 0.0
O=c1[nH]c(=O)n(-c2ccccc2Cl)c(O)c1C=NCCN1CCCCC1 | 401.4* | 1.3 | -3.7 | -6.0 | 0.3
O=C1NC(=O)N(c2cccc(Cl)c2)C(=O)/C1=C\c1ccc(Sc2nc3ccccc3[nH]2)o1 | -4.9 | 39.8 | 9.8 | -18.4 | -4.5
CCCCn1c(NS(=O)(=O)c2ccc(C)cc2)c(C(=O)OCC)c2nc3ccccc3nc21 | 12.9* | 15.0 | 6.9 | -1.7 | -5.2
CCCCOc1nc2ccccc2c(=O)n1-c1ccccc1 | 13.1* | 2.3 | 15.6 | -9.5 | -0.3
CCCCn1c(NC(=O)c2ccco2)c(C(=O)OCC)c2nc3ccccc3nc21 | -4.2 | -0.5 | 6.1 | -22.1 | -4.5
O=C1NC(=O)N(c2ccccc2F)C(=O)/C1=C/c1ccc(Sc2nc3ccccc3[nH]2)o1 | 102.3* | 38.0 | -5.5 | -20.0 | x
CCOC(=O)c1cc(C)n(CCc2cnc[nH]2)c1C | -3.9 | -2.1 | -4.7 | -9.8 | -0.4
CCOC(=O)c1c(/N=C/c2c(O)n(-c3cccc(C)c3)c(=O)[nH]c2=O)sc2c1CCCC2 | 24.0* | 1.9 | -5.9 | -14.5 | -0.9
O=c1[nH]c(=O)n(Cc2ccc(F)cc2)c(O)c1C=NCCN1CCCCC1 | 19.9* | 0.4 | -8.1 | -3.6 | -1.1
CCOC(=O)C(O)(c1ccc(NC(=O)Oc2ccccc2)cc1)C(F)(F)F (stereo not drawn) | 16.4* | 1.1 | 9.1 | -3.5 | 0.8
COC(=O)C(Cc1ccc(N(CCCl)CCCl)cc1)N=Cc1ccccc1O (stereo not drawn) | 0.3 | 0.1 | 20.4 | -5.9 | -5.2
CN1C(=O)CC(c2ccccc2)Nc2ccccc21 (stereo not drawn) | 2.0 | 1.6 | -4.9 | -6.9 | -0.6
COC(=O)C(C)Oc1cc(C)cc2oc(=O)c3c(c12)CCCC3 (stereo not drawn) | -0.9 | 1.5 | 11.8 | -2.1 | -2.1
Cn1c(O)c(/C=C2\N=c3ccccc3=C2CCNC(=S)NC2CC2)c(=O)n(C)c1=O | 17.0* | 1.3 | -3.5 | -4.7 | 2.9
CC(=O)CC(c1ccc2c(c1)OCO2)c1c(O)c2ccccc2oc1=O (stereo not drawn) | x | -1.2 | -4.6 | x | x
CCC1([N+](=O)[O-])COP(=O)(NCc2cccnc2)OC1 (stereo not drawn) | 12.6* | -0.9 | -7.0 | x | x
Cc1ccc(-n2c(O)c(C=Nc3ccc(S(N)(=O)=O)cc3)c(=O)[nH]c2=O)cc1 | 1.1 | -1.1 | -4.4 | -136.6 | -3.9
CS(=O)(=O)N1CCN(C(=N)N[N+](=O)[O-])CC1 | -0.1 | -0.8 | -6.5 | -5.3 | -0.6
N[C@@H](Cc1c[nH]c2ccccc12)c1nnc(SCc2ccc(Cl)cc2)o1 | -8.1 | 0.4 | 0.6 | -8.1 | -2.4
O=S(=O)(c1cccc2ccccc12)N1Cc2ccccc2-n2nncc2C1 | x | 0.6 | 14.8 | x | x
CCCCn1c(O)c(C=NCc2ccc3c(c2)OCO3)c(=O)[nH]c1=O | 11.0* | 2.4 | -0.9 | -1.9 | 0.2
O=C1NCN(c2ccccc2)C12CCN(C(CCc1ccccc1)c1nnnn1C1CCCC1)CC2 (stereo not drawn) | x | 1.8 | 13.0 | x | x
